Records with an inconclusive call do not appear. The source made the active and inactive calls.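 The calls were made as follows, unless noted: active = normalized viability below 100% at a tested concentration; inactive = the rest.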
Tests used:
[1] = viability loss in pontine glioma line – cell-based, SU-DIPG-XVII, MIPE5.0, CellTiter-Glo, qHTS, dose response (AID 1347060; cut-off not given, nearly all actives have AC50 up to about 26 µM;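 as to AC50: cells exposed to compound for 48 hours before viability readout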); settings: CellTiter-Glo ATP luminescence
[2] = viability loss in pontine glioma line – cell-based, SU-DIPG-XIII, MIPE5.0, CellTiter-Glo, qHTS, dose response (AID 1347064; cut-off not given, nearly all actives have AC50 up to about 23 µM;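 as to AC50: cells exposed to compound for 48 hours before the viability read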); settings: CellTiter-Glo ATP luminescence
[3] = viability loss in pontine glioma line – cell-based, SU-DIPG-XXV, MIPE5.0, CellTiter-Glo, qHTS, dose response (AID 1347065; cut-off not given, nearly all actives have AC50 up to about 26 µM;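 also: cells exposed to compound for 48 hours before ATP readout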); settings: CellTiter-Glo ATP luminescence
[4] = growth inhibition of DIPG cells – cell-based, MIPE4.0 library, CellTiter-Glo luminescence, qHTS (AID 1347066; cut-off not given, nearly all actives have AC50 up to about 30 µM;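 also: cells exposed to compound for 48 hours before readout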); settings: SU-DIPG-VI viability, CellTiter-Glo ATP luminescence
[5] = JHH-DIPG-1 glioma cell viability, MIPE5.0 library, CellTiter-Glo luminescence, qHTS (AID 1347067; cut-off not given, nearly all actives have AC50 up to about 26 µM;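 also: cells exposed to compound for 48 hours before readout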); settings: JHH-DIPG-1 glioma viability, CellTiter-Glo ATP luminescence
[6] = growth inhibition of DIPG cells – cell-based, MIPE5.0 library, qHTS (AID 1347068; cut-off not given, nearly all actives have IC50 up to about 30 µM); settings: SU-DIPG-XXV viability
[7] = viability loss with induced miR-34 in A549 – imaging, A549 dox-inducible miR-34, nuclei and caspase counts, primary screen (AID 1347080;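 active = compounds whose cell count with miR-34 switched on is under 0.7 times the count with it off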); settings: A549 miR-34 inducible, Hoechst nuclei count, 48 h
[8] = compounds altering HSF1 focus formation in cells – imaging, Selleck Cancer Library (AID 1347162; in the data active = plate-normalised HSF1 focus index below about 0.46); settings: human cells, HSF1 nuclear foci imaging, at 10 µM; SSMD: measured here: HSF1 foci SSMD mean; cell count: measured here: cell number; plate-normalised HSF1 focus index: stronger effect = lower value
[9] = MELAS cybrid and Rieske KO viability enhancers – cell-based, MELAS cybrids, Rieske KO mouse fibroblasts, CellTiter-Glo, primary screen (AID 1508586;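 active = mean z-score across replicates of 1.96 or higher in either the MELAS or the Rieske mutant cell line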;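 also: z relative to plate mean and SD of compound and empty wells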); settings: low glucose
[10] = drug combination growth inhibition, ovarian cancer – cell-based, oncology-focused library, rucaparib conditional, profiling panel (AID 1508598); settings: patient-derived ovarian cancer cells, CellTiter-Glo viability, 144 h, stronger effect = lower value
[11] = stronger effect = lower value, cell number ratio, induced over uninduced
[12] = measured here: relative caspase fold change +Dox/-Dox
[13] = measured here: total cells with miR-34 induction, stronger effect = lower value
[14] = measured here: total cells without miR-34 induction
[15] = MELAS cybrid survival, CellTiter-Glo 48 h, stronger effect = higher value
[16] = Rieske KO mouse fibroblast survival, CellTiter-Glo 72 h
[17] = at 0.000305 µM, OCI-C5x cells, with rucaparib 10 µM, 100% = cells with rucaparib alone
[18] = at 0.000305 µM, OCI-C5x cells, without rucaparib
[19] = at 0.000305 µM, OCI-P5x cells, with rucaparib 20 µM, 100% = cells with rucaparib alone
[20] = at 0.000305 µM, OCI-P5x cells, without rucaparib
[21] = at 0.00122 µM, OCI-C5x cells, with rucaparib 10 µM, 100% = cells with rucaparib alone
[22] = at 0.00122 µM, OCI-C5x cells, without rucaparib
[23] = at 0.00122 µM, OCI-P5x cells, with rucaparib 20 µM, 100% = cells with rucaparib alone
[24] = at 0.00122 µM, OCI-P5x cells, without rucaparib
[25] = at 0.00488 µM, OCI-C5x cells, with rucaparib 10 µM, 100% = cells with rucaparib alone
[26] = at 0.00488 µM, OCI-C5x cells, without rucaparib
[27] = at 0.00488 µM, OCI-P5x cells, with rucaparib 20 µM, 100% = cells with rucaparib alone
[28] = at 0.00488 µM, OCI-P5x cells, without rucaparib
[29] = at 0.0195 µM, OCI-C5x cells, with rucaparib 10 µM, 100% = cells with rucaparib alone
[30] = at 0.0195 µM, OCI-C5x cells, without rucaparib
[31] = at 0.0195 µM, OCI-P5x cells, with rucaparib 20 µM, 100% = cells with rucaparib alone
[32] = at 0.0195 µM, OCI-P5x cells, without rucaparib
[33] = at 0.0781 µM, OCI-C5x cells, with rucaparib 10 µM, 100% = cells with rucaparib alone
[34] = at 0.0781 µM, OCI-C5x cells, without rucaparib
[35] = at 0.0781 µM, OCI-P5x cells, with rucaparib 20 µM, 100% = cells with rucaparib alone
[36] = at 0.0781 µM, OCI-P5x cells, without rucaparib
[37] = at 0.313 µM, OCI-C5x cells, with rucaparib 10 µM, 100% = cells with rucaparib alone
[38] = at 0.313 µM, OCI-C5x cells, without rucaparib
[39] = at 0.313 µM, OCI-P5x cells, with rucaparib 20 µM, 100% = cells with rucaparib alone
[40] = at 0.313 µM, OCI-P5x cells, without rucaparib
[41] = at 1.25 µM, OCI-C5x cells, with rucaparib 10 µM, 100% = cells with rucaparib alone
[42] = at 1.25 µM, OCI-C5x cells, without rucaparib
[43] = at 1.25 µM, OCI-P5x cells, with rucaparib 20 µM, 100% = cells with rucaparib alone
[44] = at 1.25 µM, OCI-P5x cells, without rucaparib
[45] = at 5 µM, OCI-C5x cells, with rucaparib 10 µM, 100% = cells with rucaparib alone
[46] = at 5 µM, OCI-C5x cells, without rucaparib
[47] = at 5 µM, OCI-P5x cells, with rucaparib 20 µM, 100% = cells with rucaparib alone
[48] = at 5 µM, OCI-P5x cells, without rucaparib

## N#Cc1c(N)nc(N)nc1N[C@H](c1nc2c(F)ccc(Cl)c2c(=O)n1-c1cccnc1)C1CC1
[1]
  AC50: 18.6 µM (active)
[2]
  AC50: 13.2 µM (active)
[3]
  AC50: 11.8 µM (active)

## NC(=O)C1CCCc2c1[nH]c1ccc(Cl)cc21 (centres undefined)
[1]
  outcome: inactive
[2]
  outcome: inactive
[3]
  outcome: inactive
[4]
  outcome: inactive
[5]
  outcome: inactive
[6]
  outcome: inactive
[7]; [11]
  fold change: 1.01 (inactive)
[7]; [12]
  fold change: 0.695
[7]; [13]
  cell count: 7360
[7]; [14]
  cell count: 7260
[8]
  SSMD: 1.46
  cell count: 6830
  plate-normalised HSF1 focus index: 1.08 (inactive)
[9]; [15]
  z-score: -0.456 (inactive)
[9]; [16]
  z-score: -0.725
[10]; [17]
  viability: 114% (inactive)
[10]; [18]
  viability: 113% (inactive)
[10]; [19]
  viability: 92.1% (active)
[10]; [20]
  viability: 96.9% (active)
[10]; [21]
  viability: 118% (inactive)
[10]; [22]
  viability: 119% (inactive)
[10]; [23]
  viability: 109% (inactive)
[10]; [24]
  viability: 101% (inactive)
[10]; [25]
  viability: 117% (inactive)
[10]; [26]
  viability: 114% (inactive)
[10]; [27]
  viability: 105% (inactive)
[10]; [28]
  viability: 111% (inactive)
[10]; [29]
  viability: 106% (inactive)
[10]; [30]
  viability: 115% (inactive)
[10]; [31]
  viability: 109% (inactive)
[10]; [32]
  viability: 116% (inactive)
[10]; [33]
  viability: 113% (inactive)
[10]; [34]
  viability: 112% (inactive)
[10]; [35]
  viability: 105% (inactive)
[10]; [36]
  viability: 117% (inactive)
[10]; [37]
  viability: 112% (inactive)
[10]; [38]
  viability: 124% (inactive)
[10]; [39]
  viability: 105% (inactive)
[10]; [40]
  viability: 120% (inactive)
[10]; [41]
  viability: 109% (inactive)
[10]; [42]
  viability: 118% (inactive)
[10]; [43]
  viability: 107% (inactive)
[10]; [44]
  viability: 120% (inactive)
[10]; [45]
  viability: 100% (active)
[10]; [46]
  viability: 124% (inactive)
[10]; [47]
  viability: 95% (active)
[10]; [48]
  viability: 114% (inactive)

## OC1CCC(Nc2ncc3nc(Nc4c(F)cc(F)cc4F)n([C@@H]4CCOC4)c3n2)CC1 (some centres undefined)
[1]
  outcome: inactive
[2]
  outcome: inactive
[3]
  outcome: inactive
[4]
  outcome: inactive
[5]
  outcome: inactive
[6]
  outcome: inactive

## Cc1ccc2c(=O)c3cccc(CC(=O)O)c3oc2c1C
[1]
  outcome: inactive
[2]
  outcome: inactive
[3]
  outcome: inactive
[4]
  outcome: inactive
[5]
  outcome: inactive
[6]
  outcome: inactive
[7]; [11]
  fold change: 0.947 (inactive)
[7]; [12]
  fold change: 1.03
[7]; [13]
  cell count: 6780
[7]; [14]
  cell count: 7150
[9]; [15]
  z-score: -0.329 (inactive)
[9]; [16]
  z-score: 0.338
[10]; [17]
  viability: 94.7% (active)
[10]; [18]
  viability: 116% (inactive)
[10]; [19]
  viability: 97% (active)
[10]; [20]
  viability: 97.7% (active)
[10]; [21]
  viability: 105% (inactive)
[10]; [22]
  viability: 110% (inactive)
[10]; [23]
  viability: 102% (inactive)
[10]; [24]
  viability: 101% (inactive)
[10]; [25]
  viability: 108% (inactive)
[10]; [26]
  viability: 116% (inactive)
[10]; [27]
  viability: 105% (inactive)
[10]; [28]
  viability: 103% (inactive)
[10]; [29]
  viability: 113% (inactive)
[10]; [30]
  viability: 116% (inactive)
[10]; [31]
  viability: 107% (inactive)
[10]; [32]
  viability: 111% (inactive)
[10]; [33]
  viability: 115% (inactive)
[10]; [34]
  viability: 114% (inactive)
[10]; [35]
  viability: 110% (inactive)
[10]; [36]
  viability: 113% (inactive)
[10]; [37]
  viability: 116% (inactive)
[10]; [38]
  viability: 115% (inactive)
[10]; [39]
  viability: 68.4% (active)
[10]; [40]
  viability: 19.4% (active)
[10]; [41]
  viability: 118% (inactive)
[10]; [42]
  viability: 127% (inactive)
[10]; [43]
  viability: 104% (inactive)
[10]; [44]
  viability: 112% (inactive)
[10]; [45]
  viability: 103% (inactive)
[10]; [46]
  viability: 123% (inactive)
[10]; [47]
  viability: 104% (inactive)
[10]; [48]
  viability: 122% (inactive)

## Cn1cncc1C(N)(c1ccc(Cl)cc1)c1ccc2c(c1)c(-c1cccc(Cl)c1)cc(=O)n2C (centres undefined)
[1]
  AC50: 18.6 µM (active)
[2]
  AC50: 16.6 µM (active)
[3]
  AC50: 8.33 µM (active)
[5]
  AC50: 18.6 µM (active)

## Cn1nccc1Nc1nccc(-c2ccn([C@H](CO)c3ccc(Cl)c(F)c3)c(=O)c2)n1
[1]
  AC50: 18.6 µM (active)
[2]
  AC50: 10.5 µM (active)
[3]
  AC50: 18.6 µM (active)
[5]
  AC50: 1.48 µM (active)

## CCC[C@H](NC(=O)[C@@H]1[C@H]2CCC[C@H]2CN1C(=O)[C@@H](NC(=O)[C@@H](NC(=O)c1cnccn1)C1CCCCC1)C(C)(C)C)C(=O)C(=O)NC1CC1
[1]
  outcome: inactive
[2]
  outcome: inactive
[3]
  outcome: inactive
[4]
  outcome: inactive
[5]
  AC50: 18.6 µM (active)
[6]
  outcome: inactive

Source: PubChem BioAssay
